Source: PubChem (National Center for Advancing Translational Sciences (NCATS))
Nrf2 inh – Nrf2 pathway inhibition | Potency, µM (top dose mostly 46 µM), for inactives: at the top dose activity change, negative = inhibition, actives largely listed as inhibitors | A549 ARE-Fluc reporter, luciferase luminescence, 18-24 h | actives 2.1% (n = 360,000); further: potency means the concentration at half of the fitted maximal effect; on the % scale 0 is the no-effect control and ±100 the full control effect; nearly all actives have a fitted effect of over 60% in size
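Nrf2 function is reported as luminescence of an ARE-controlled luciferase in A549 cells. Compounds were tested at several concentrations, and a CellTiter-Fluor read on the same wells flagged cytotoxicity.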
Nrf2 ARE act – activates Nrf2 signaling; AREc32 ARE-luciferase reporter (MCF7-derived line), luminescence, 24 h; actives 0.31% (n = 410,000); Potency, µM (highest dose often 46.1 µM), inactives show at the top dose activation, hits mostly activators; AID 624171; further: potency means the concentration at half of the fitted maximal effect; % of control where 0% means no effect; nearly all actives have a fitted effect of over 65% in size
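ARE activation measured as luciferase luminescence (Steady-Glo, 30 min RT) in AREc32_Fluc cells after 24 hr compound exposure at 37 deg C, 5% CO2; cells seeded overnight at 1000/well in OPTI-MEM, 5% FBS.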
A549 tox-1 – kills or reduces viability of A549 cells in Nrf2 counter-screen | A549 ARE-Fluc cells, CellTiter-Fluor viability, 18-24 h | Potency, µM (highest dose often 46 µM), for inactives: at the highest dose activity change, negative = cytotoxicity, hits mostly inhibitors | actives 0.16% (n = 390,000) | AID 504648; further: potency means the concentration at half of the fitted maximal effect; on the % scale 0 is the no-effect control and ±100 the full control effect
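A549 ARE_Fluc cells in 5% FBS OPTI-MEM were exposed to compounds in concentration-response for 18-24 h at 37 deg C. Viability was read by CellTiter-Fluor fluorescence (Ex 405/Em 525) after 30 min, before the luciferase read.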
IL-2 act – IL-2 activation; IL-2 activation reporter assay, cell-based qHTS; stimulated with anti-CD3/CD4/CD28 beads; in transgenic mouse T cells; activation, % (series mostly up to about 46 µM); actives 0.065% (n = 360,000); AID 652025; in the data active means activation above about 50%; inconclusive means mostly about 30% to 49%; further: 0% is about no effect
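Readout is EGFP and DsRed signal by fluorescent plate cytometry after 18 h at 37 degrees C. Transgenic mouse T cells (750/well) received compound for 60 min before bead stimulation (anti-CD3, anti-CD4, anti-CD28); memory T cells served as non-tolerant control.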
FLuc enzyme inh – counter-screen for Nrf2 inhibitors: firefly luciferase enzyme inhibition. shares compounds with Nrf2 inh. Potency, µM (highest dose often 57.5 µM), without a hit: top-dose activity change, negative = inhibition, actives largely listed as inhibitors. actives 4% (n = 1,400). purified firefly luciferase, luminescence inhibition; further: potency means the concentration at half of the fitted maximal effect; on the % scale 0 is the no-effect control and ±100 the full control effect; nearly all actives have a fitted effect of over 65% in size
Target sequence (P08659 whole entry, looked up): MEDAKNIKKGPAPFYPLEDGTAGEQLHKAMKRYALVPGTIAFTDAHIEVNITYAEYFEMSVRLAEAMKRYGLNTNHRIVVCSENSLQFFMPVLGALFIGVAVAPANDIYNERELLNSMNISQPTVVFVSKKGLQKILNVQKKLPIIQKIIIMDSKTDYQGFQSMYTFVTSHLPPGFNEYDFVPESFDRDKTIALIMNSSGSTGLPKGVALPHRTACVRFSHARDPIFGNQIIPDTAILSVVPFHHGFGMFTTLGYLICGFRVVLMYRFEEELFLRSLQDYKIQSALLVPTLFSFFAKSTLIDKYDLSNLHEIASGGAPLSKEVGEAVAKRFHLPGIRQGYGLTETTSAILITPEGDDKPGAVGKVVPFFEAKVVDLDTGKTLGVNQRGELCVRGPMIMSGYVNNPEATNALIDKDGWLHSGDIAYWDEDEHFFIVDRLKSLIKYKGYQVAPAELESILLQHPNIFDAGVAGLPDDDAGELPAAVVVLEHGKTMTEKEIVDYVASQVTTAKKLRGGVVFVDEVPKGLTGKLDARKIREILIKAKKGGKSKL
A549 tox-2 – A549 cytotoxicity, Nrf2 inhibitor counterscreen | shares compounds with Nrf2 inh | A549 ARE-Fluc cells, cytotoxicity counterscreen | Potency, µM (highest dose often 46.1 µM), for the others: at the top dose activity change, negative = cytotoxicity, hits mostly inhibitors | actives 2% (n = 1,400) | AID 720523;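 further: potency means the concentration at half of the fitted maximal effect; cells exposed to compounds for 18 to 24 hours; on the % scale 0 is the no-effect control and ±100 the full control effect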
Nrf2 ARE inh – confirmation of Nrf2 inhibitors in A549 ARE reporter cells; A549 ARE-firefly luciferase reporter, luminescence; actives 74% (n = 1,400); Potency, µM (highest dose often 46.1 µM), inactives show at the highest dose activity change, negative = inhibition, hits mostly inhibitors; AID 720524; shares compounds with Nrf2 inh; further: potency means the concentration at half of the fitted maximal effect; on the % scale 0 is the no-effect control and ±100 the full control effect; nearly all actives have a fitted effect of over 65% in size
Active calls of the source: *; ? = inconclusive; . = not tested or not shown; ! = not confirmed by another sample; [ ] = remark or other dose. Hits are enriched below; roughly 2.3% of the tested compounds scored in any of these assays. Unless noted, the call rests on the fitted dose curve; in most records, active means well fitted curve in the direction sought with a large enough effect; inconclusive means small, poorly fitted or top-dose-only effect, or another doubt; inactive means no such curve, though single readings can be large; an effect the other way counts as inactive or inconclusive.

SMILES	Nrf2 inh	Nrf2 ARE act	A549 tox-1	IL-2 act	FLuc enzyme inh	A549 tox-2	Nrf2 ARE inh
CCOc1nc(C#N)nc(N2CCOCC2)n1	-27%	.	-4%	.	.	.	.
O=C(COc1ccc(S(=O)(=O)NC2CCCCC2)cc1)N1CCN(c2cccc(Cl)c2)CC1	5.8µM*	1%	?	-3	-1%	-17%	9.2µM*
CC(C)n1c(=O)c2oc3ccccc3c2n(CC(=O)Nc2ccccc2Cl)c1=O	?	-1%	4%	.	.	.	.
CC1=CC(=O)C2=C(C)CC[C@@H]3[C@H](OC(=O)[C@H]3C)[C@@H]12	6.5µM*	0%	-3%	-1	6%	-8%	6.5µM*
Fc1ccc(/C=C/c2ccc3ccccc3n2)cc1	.	.	.	.	-25%	?	7.3µM*
COc1ccc(CCNc2c(C)c(C)nc3ncnn23)cc1	1µM*	0%	?	-1	0%	-22%	2.1µM*
Cc1ccc(S(=O)(=O)N2CCC(C(=O)Nc3ccc(S(=O)(=O)N4CCOCC4)cc3)CC2)cc1	?	1%	-3%	-4	.	.	.
Cc1nc(C)c(C(=O)NNS(=O)(=O)c2ccc3ccccc3c2)s1	9.2µM*	-1%	-14%	-5	4%	1%	?
O=C(N/N=C/c1ccccc1)c1n[nH]c2c1CCCC2	?	-1%	-20%	0	.	.	.
N#Cc1nc(N2CCCC2)nc(N2CCCC2)n1	5.2µM*	-1%	-18%	-1	0%	-25%	13µM*
O=C(CN1CCCCC1)Nc1cc(Cl)ccc1Oc1ccccc1	?	-1%	-5%	-1	.	.	.
CCOc1cc(S(=O)(=O)NCc2ccncc2)ccc1Cl	1µM*	0%[9.22 µM]	-11%	-4	-1%	-1%	1.3µM*
COc1ccc(CNS(=O)(=O)c2ccc3c(c2)CC(C)N3C(=O)C2CC2)cc1 (stereo not given)	?	0%	-11%	-2	.	.	.
CC1=C(C(=O)OCc2ccc3c(c2)OCO3)C(c2ccc(F)cc2)NC(=O)N1 (stereo not given)	4.1µM*	1%	-21%	-2	1%	-11%	8.2µM*
CCOc1ccc(CNC(=O)c2cc(=O)[nH]c3ccc(S(=O)(=O)N4CCCC4)cc23)cc1	.	-2%	6%	.	.	.	.
O=C(CCN1C(=O)/C(=C/c2ccccc2Cl)SC1=S)NNC(=O)c1ccccc1O	-22%	0%	-7%	0	.	.	.
Cc1ccc(-c2noc(-c3cccnc3NCc3ccco3)n2)cc1	?	7%	0%	.	.	.	.
COc1ccc(/C=C2\SC(=O)N(CCCC(=O)Nc3cc(Cl)ccc3C(=O)O)C2=O)cc1	0.73µM*	-2%	-10%	3	12µM*	-6%	1.5µM*
CCc1ccc2ncc3c(-c4ccc(F)cc4)nn(CC(=O)NC4CCCCC4)c3c2c1	1.6µM*	-1%	0%	.	0%	-2%	?
Cc1cc2c(s1)c1cnn(Cc3c(C)cc(F)cc3C)c(=O)c1n2C	7%	.	3%	.	.	.	.
COc1ccc(-c2cc(C3C4C=CCCC4(C)C(=O)N3Cc3ccccc3)ccc2F)cc1 (stereo not given)	-8%	.	11%	.	.	.	.
Cc1ccc(CN2C(=O)CN(C3CCCCCC3)C(=O)C2c2ccc(F)cc2)cc1 (stereo not given)	.	0%	19%	.	.	.	.
COc1ccc(C)cc1NC(=O)CSc1nnc(COc2ccc(Cl)cc2)n1Cc1ccco1	?	7%	-20%	-2	.	.	.
CC(C)(C)c1ccc(S(=O)(=O)CCc2ccccn2)cc1	?	0%	4%	0	.	.	.
COc1ccc(C(=O)NC(=S)NNC(=O)c2cnccn2)cc1	?	0%	?	0	?	-27%	5.8µM*
SMILES	Nrf2 inh	Nrf2 ARE act	A549 tox-1	IL-2 act	FLuc enzyme inh	A549 tox-2	Nrf2 ARE inh
Cn1c(/C(C#N)=C(\O)c2ccccc2Cl)nc2ccccc21	?	13%	2%	0	.	.	.
CCCCN(CC)S(=O)(=O)c1ccc(C(=O)Nc2nnc(-c3cccs3)o2)cc1	2.3µM*	0%	-18%	0	3%	?	7.3µM*
Cc1nc2ccc(NC(=O)c3cc(S(=O)(=O)N(C)c4ccccc4)ccc3Cl)cc2s1	5.2µM*	3%	-9%	-2	0%	3%	?
Cc1ccc(C(=O)NC(C)c2ccc(F)cc2)cc1 (stereo not given)	-14%	0%	0%	-5	.	.	.
O=C(N/N=C(\c1ccccc1)c1ccccn1)c1ccccc1Cl	?	?	-29%	0	.	.	.
COc1ccccc1Nc1nc(-c2sc(NC(=O)C(C)(C)C)nc2C)cs1	7.3µM*	1%	-4%	1	?	-18%	21µM*
CCCN(CCC)c1nc(N)nc(C#N)n1	-18%	.	0%	.	.	.	.
Cc1nnc(Sc2cc(NCCCO)c([N+](=O)[O-])c3nonc23)s1	1%	-3%	1%	-4	.	.	.
COc1ccc(CN(CC2CCC(C(=O)O)CC2)C(=S)Nc2ccc(C)c(Cl)c2)cc1 (stereo not given)	?	0%	-7%	-2	.	.	.
Cc1ccc(C(=O)NNC(=O)CCCN2C(=O)/C(=C/c3ccccc3Cl)SC2=S)cc1	9.2µM*	-1%	?	-1	?	-4%	?
CC[N+](C)(CC)CCOC(=O)C(O)(c1ccccc1)C1CCCCC1 (stereo not given)	7.3µM*	-1%	-4%	0	-1%	9.2µM*	?
CC(/C=C/c1ccc(N(C)C)cc1)=N\N=C1\NC(=O)CC(C(=O)Nc2ccccc2)S1 (stereo not given)	-22%	4%	-28%	0	.	.	.
Cc1ccc(NC(=O)CN2C(=O)c3cccnc3Sc3ccccc32)cc1C	?	9%	9%	.	?	1%	62%
CCCCN(CCCNC(=O)CN1N=C(c2ccc(C)cc2)CCC1=O)c1ccccc1	.	4%	-7%	.	.	.	.
COCCNC(=O)c1ccc2c(c1)N(Cc1ccc(C(F)(F)F)cc1)C(=O)c1ccccc1S2	?	0%	-14%	.	.	.	.
O=[S+]([O-])(c1c(F)cccc1F)N1CCN([S+](=O)([O-])c2c(F)c(F)c(F)c(F)c2F)CC1	-8%	.	-4%	.	.	.	.
Cc1ccc(S(=O)(=O)Nc2ccc(Cl)cc2C(=O)c2ccccc2)cc1	5.8µM*	3%	-24%	-1	2%	10%	-2%
Cc1ccc(CNC(=O)c2cc3c(s2)-c2ccc(Cl)cc2SC3)cc1	?	0%	2%	.	.	.	.
